In PubChem BioAssay AID1159580 (chemical genetic matrix, 2015):
Several values for one entry are separate records, joined by “and”; a condition that tells them apart may be missing. Equal values may be shown once. The campaign covered roughly 5,500 compounds. About 2,000 (36%) were called active. Inconclusive results (about 18%) are left out. Cut-off read from the data, not from the text of the source: active = normalized growth mostly below about 0.91 (no sharp cut-off); inconclusive = no clear call, values can overlap the other calls; inactive = mostly above about 0.92. The list shows a part of the results.

Experiment: chemical genetic growth profiling, strain panel (AID 1159580);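 note: tested at 20 µM; growth read once vehicle control cultures reached saturation at 30 °C; 1 = growth at the plate median or of vehicle wells; lower values mean less growth of the strain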
Conditions: growth OD

Measured: normalized growth

COc1c2c(cc3c1OCO3)CC[N+](C)=C2
inactive: S. cerevisiae deletion strains, locus YAL013W, strain DEP1, hits give low values 1 | S. cerevisiae deletion strains, locus YAL021C, strain ccr4, hits give low values 0.977 | S. cerevisiae deletion strains, locus YAL026C, strain drs2, hits give low values 0.995 | S. cerevisiae deletion strains, locus YAL030W, strain snc1, hits give low values 0.994 | S. cerevisiae deletion strains, locus YBL061C, strain skt5, hits give low values 1.01 | S. cerevisiae deletion strains, locus YBR009C, strain hhf1, hits give low values 0.984 | S. cerevisiae deletion strains, locus YBR021W, strain FUR4, hits give low values 1.02 | S. cerevisiae deletion strains, locus YBR023C, strain chs3, hits give low values 1.01 | S. cerevisiae deletion strains, locus YBR171W, strain sec66, hits give low values 0.997 | S. cerevisiae deletion strains, locus YBR229C, strain ROT2, hits give low values 0.999 | S. cerevisiae deletion strains, locus YBR231C, strain swc5, hits give low values 1.03 | S. cerevisiae deletion strains, locus YBR279W, strain paf1, hits give low values 1 | S. cerevisiae deletion strains, locus YCL011C, strain gbp2, hits give low values 0.986 | S. cerevisiae deletion strains, locus YCL016C, strain dcc1, hits give low values 0.974 | S. cerevisiae deletion strains, locus YCL029C, strain bik1, hits give low values 0.993 | S. cerevisiae deletion strains, locus YCL069W, strain vba3, hits give low values 0.99 | S. cerevisiae deletion strains, locus YCR088W, strain abp1, hits give low values 1 | S. cerevisiae deletion strains, locus YDL005C, strain med2, hits give low values 1 | S. cerevisiae deletion strains, locus YDL035C, strain GPR1, hits give low values 1.01 | S. cerevisiae deletion strains, locus YDL040C, strain nat1, hits give low values 1.01 | S. cerevisiae deletion strains, locus YDL074C, strain BRE1, hits give low values 1.04 | S. cerevisiae deletion strains, locus YDL101C, strain DUN1, hits give low values 1.02 | S. cerevisiae deletion strains, locus YDL134C, strain PPH21, hits give low values 1.05 | S. cerevisiae deletion strains, locus YDL185W, strain tfp1, hits give low values 1.01 | S. cerevisiae deletion strains, locus YDL192W, strain arf1, hits give low values 1 | S. cerevisiae deletion strains, locus YDR001C, strain nth1, hits give low values 0.977 | S. cerevisiae deletion strains, locus YDR069C, strain doa4, hits give low values 1.01 | S. cerevisiae deletion strains, locus YDR101C, strain arx1, hits give low values 1 | S. cerevisiae deletion strains, locus YDR137W, strain rgp1, hits give low values 1 | S. cerevisiae deletion strains, locus YDR150W, strain NUM1, hits give low values 0.993 | S. cerevisiae deletion strains, locus YDR159W, strain sac3, hits give low values 1.08 | S. cerevisiae deletion strains, locus YDR162C, strain NBP2, hits give low values 1.05 | S. cerevisiae deletion strains, locus YDR195W, strain ref2 1.01 | S. cerevisiae deletion strains, locus YDR297W, strain sur2, hits give low values 1.02 | S. cerevisiae deletion strains, locus YDR318W, strain mcm21, hits give low values 1 | S. cerevisiae deletion strains, locus YDR334W, strain swr1, hits give low values 0.991 | S. cerevisiae deletion strains, locus YDR335W, strain msn5, hits give low values 0.996 | S. cerevisiae deletion strains, locus YDR388W, hits give low values 0.994 | S. cerevisiae deletion strains, locus YDR392W, strain spt3, hits give low values 0.93 | S. cerevisiae deletion strains, locus YDR502C, strain sam2, hits give low values 1.01 | S. cerevisiae deletion strains, locus YEL003W, strain gim4, hits give low values 1 | S. cerevisiae deletion strains, locus YEL037C, strain rad23, hits give low values 0.986 | S. cerevisiae deletion strains, locus YEL061C, strain CIN8 (second series), hits give low values 0.998 | S. cerevisiae deletion strains, locus YER015W, strain faa2, hits give low values 0.998 | S. cerevisiae deletion strains, locus YER016W, strain bim1, hits give low values 1.01 | S. cerevisiae deletion strains, locus YER110C, hits give low values 1.01 | S. cerevisiae deletion strains, locus YER111C, strain swi4, hits give low values 1 | S. cerevisiae deletion strains, locus YER155C, strain BEM2 (second series), hits give low values 1.06 | S. cerevisiae deletion strains, locus YER155C, strain BEM2, hits give low values 0.976 | S. cerevisiae deletion strains, locus YER167W, strain BCK2, hits give low values 0.997 | S. cerevisiae deletion strains, locus YFR010W, strain ubp6, hits give low values 0.996 | S. cerevisiae deletion strains, locus YGL078C, strain dbp3, hits give low values 1.04 | S. cerevisiae deletion strains, locus YGL086W, strain mad1, hits give low values 1.01 | S. cerevisiae deletion strains, locus YGL167C, strain pmr1, hits give low values 0.993 | S. cerevisiae deletion strains, locus YGL173C, strain kem1, hits give low values 1.02 | S. cerevisiae deletion strains, locus YGL227W, strain vid30, hits give low values 0.999 | S. cerevisiae deletion strains, locus YGL240W, strain doc1, hits give low values 1.02 | S. cerevisiae deletion strains, locus YGL248W, strain PDE1, hits give low values 1.03 | S. cerevisiae deletion strains, locus YGL253W, strain hxk2, hits give low values 1 | S. cerevisiae deletion strains, locus YGR078C, strain PAC10, hits give low values 0.987 | S. cerevisiae deletion strains, locus YGR135W, strain pre9, hits give low values 1.03 | S. cerevisiae deletion strains, locus YGR252W, strain gcn5, hits give low values 1.05 | S. cerevisiae deletion strains, locus YHR013C, strain ard1, hits give low values 0.974 | S. cerevisiae deletion strains, locus YHR027C, strain rpn1, hits give low values 0.981 | S. cerevisiae deletion strains, locus YHR030C, strain SLT2, hits give low values 0.989 | S. cerevisiae deletion strains, locus YHR079C, strain IRE1 (second series), hits give low values 1.01 | S. cerevisiae deletion strains, locus YHR079C, strain IRE1, hits give low values 1 | S. cerevisiae deletion strains, locus YHR094C, strain hxt1, hits give low values 1 | S. cerevisiae deletion strains, locus YHR129C, strain ARP1, hits give low values 1 | S. cerevisiae deletion strains, locus YHR142W, strain chs7, hits give low values 0.982 | S. cerevisiae deletion strains, locus YHR200W, strain rpn10, hits give low values 0.998 | S. cerevisiae deletion strains, locus YIL066C, strain RNR3, hits give low values 1 | S. cerevisiae deletion strains, locus YIL073C, strain SPO22, hits give low values 1.06 | S. cerevisiae deletion strains, locus YIL125W, strain kgd1, hits give low values 0.995 | S. cerevisiae deletion strains, locus YIR030C, strain dcg1, hits give low values 1.01 | S. cerevisiae deletion strains, locus YJL092W, strain hpr5, hits give low values 0.988 | S. cerevisiae deletion strains, locus YJL095W, strain BCK1 (second series), hits give low values 1 | S. cerevisiae deletion strains, locus YJL095W, strain BCK1, hits give low values 1.05 and 0.977 | S. cerevisiae deletion strains, locus YJL115W, strain asf1, hits give low values 0.977 | S. cerevisiae deletion strains, locus YJL129C, strain trk1, hits give low values 1.01 | S. cerevisiae deletion strains, locus YJL134W, strain LCB3, hits give low values 0.994 | S. cerevisiae deletion strains, locus YJL154C, strain vps35, hits give low values 0.985 | S. cerevisiae deletion strains, locus YJL164C, strain tpk1, hits give low values 0.965 | S. cerevisiae deletion strains, locus YJL166W, strain qcr8, hits give low values 1.01 | S. cerevisiae deletion strains, locus YJL168C, strain set2, hits give low values 1.01 | S. cerevisiae deletion strains, locus YJL187C, strain SWE1 (second series), hits give low values 1.04 | S. cerevisiae deletion strains, locus YJL187C, strain SWE1, hits give low values 1.02 | S. cerevisiae deletion strains, locus YJR043C, strain POL32, hits give low values 0.99 | S. cerevisiae deletion strains, locus YJR066W, strain TOR1, hits give low values 0.886 | S. cerevisiae deletion strains, locus YKL009W, strain mrt4, hits give low values 1.04 | S. cerevisiae deletion strains, locus YKL068W, hits give low values 0.996 | S. cerevisiae deletion strains, locus YKL085W, strain MDH1 (second series), hits give low values 1.01 | S. cerevisiae deletion strains, locus YKL085W, strain MDH1, hits give low values 1.01 | S. cerevisiae deletion strains, locus YKL160W, strain elf1, hits give low values 0.977 | S. cerevisiae deletion strains, locus YKL190W, strain CNB1, hits give low values 1 | S. cerevisiae deletion strains, locus YKR001C, strain vps1, hits give low values 1.02 | S. cerevisiae deletion strains, locus YKR026C, strain gcn3, hits give low values 0.993 | S. cerevisiae deletion strains, locus YKR091W, strain srl3, hits give low values 0.99 | S. cerevisiae deletion strains, locus YLL001W, strain dnm1, hits give low values 1 | S. cerevisiae deletion strains, locus YLL026W, hits give low values 1 | S. cerevisiae deletion strains, locus YLL041C, strain sdh2, hits give low values 0.984 | S. cerevisiae deletion strains, locus YLR027C, strain aat2, hits give low values 1.01 | S. cerevisiae deletion strains, locus YLR039C, strain RIC1, hits give low values 1.1 | S. cerevisiae deletion strains, locus YLR058C, strain SHM2, hits give low values 1.02 | S. cerevisiae deletion strains, locus YLR102C, strain apc9, hits give low values 1 | S. cerevisiae deletion strains, locus YLR113W, strain HOG1, hits give low values 0.978 | S. cerevisiae deletion strains, locus YLR221C, strain rsa3, hits give low values 1.04 | S. cerevisiae deletion strains, locus YLR258W, strain gsy2, hits give low values 1.02 | S. cerevisiae deletion strains, locus YLR262C, strain YPT6 (second series), hits give low values 0.995 | S. cerevisiae deletion strains, locus YLR262C, strain YPT6, hits give low values 1.12 | S. cerevisiae deletion strains, locus YLR268W, strain sec22, hits give low values 0.999 | S. cerevisiae deletion strains, locus YLR320W, strain mms22, hits give low values 1.06 | S. cerevisiae deletion strains, locus YLR342W, strain FKS1, hits give low values 1.01 | S. cerevisiae deletion strains, locus YLR357W, strain rsc2, hits give low values 0.968 | S. cerevisiae deletion strains, locus YLR370C, strain arc18, hits give low values 1 | S. cerevisiae deletion strains, locus YLR371W, strain rom2, hits give low values 1.01 | S. cerevisiae deletion strains, locus YLR384C, strain iki3, hits give low values 0.999 | S. cerevisiae deletion strains, locus YLR418C, strain cdc73, hits give low values 1.03 | S. cerevisiae deletion strains, locus YML016C, strain PPZ1, hits give low values 1.01 | S. cerevisiae deletion strains, locus YML032C, strain rad52, hits give low values 0.999 | S. cerevisiae deletion strains, locus YML120C, strain ndi1, hits give low values 0.977 | S. cerevisiae deletion strains, locus YML124C, strain tub3, hits give low values 1.01 | S. cerevisiae deletion strains, locus YMR058W, strain fet3, hits give low values 1 | S. cerevisiae deletion strains, locus YMR078C, strain ctf18, hits give low values 1 | S. cerevisiae deletion strains, locus YMR125W, strain sto1, hits give low values 0.923 | S. cerevisiae deletion strains, locus YMR129W, hits give low values 0.996 | S. cerevisiae deletion strains, locus YMR205C, strain PFK2, hits give low values 0.975 | S. cerevisiae deletion strains, locus YMR223W, strain ubp8, hits give low values 1.02 | S. cerevisiae deletion strains, locus YMR231W, strain pep5, hits give low values 1.01 | S. cerevisiae deletion strains, locus YMR307W, strain GAS1, hits give low values 1.03 | S. cerevisiae deletion strains, locus YNL067W, strain RPL9B, hits give low values 1.03 | S. cerevisiae deletion strains, locus YNL071W, strain lat1, hits give low values 0.998 | S. cerevisiae deletion strains, locus YNL183C, strain NPR1, hits give low values 0.923 | S. cerevisiae deletion strains, locus YNL209W, strain ssb2, hits give low values 0.992 | S. cerevisiae deletion strains, locus YNL233W, strain BNI4, hits give low values 1.01 | S. cerevisiae deletion strains, locus YNL248C, strain rpa49, hits give low values 0.924 | S. cerevisiae deletion strains, locus YNL250W, strain rad50, hits give low values 1.03 | S. cerevisiae deletion strains, locus YNL271C, strain bni1, hits give low values 1.03 | S. cerevisiae deletion strains, locus YNL298W, strain CLA4, hits give low values 0.992 | S. cerevisiae deletion strains, locus YNL307C, strain MCK1, hits give low values 1.01 | S. cerevisiae deletion strains, locus YNL322C, strain KRE1 (second series), hits give low values 0.997 | S. cerevisiae deletion strains, locus YNR049C, strain mso1, hits give low values 0.979 | S. cerevisiae deletion strains, locus YNR052C, strain pop2, hits give low values 1.01 | S. cerevisiae deletion strains, locus YOL012C, strain htz1 0.651 | S. cerevisiae deletion strains, locus YOL147C, strain pex11, hits give low values 1 | S. cerevisiae deletion strains, locus YOR001W, strain rrp6, hits give low values 1.03 | S. cerevisiae deletion strains, locus YOR061W, strain CKA2, hits give low values 1.01 | S. cerevisiae deletion strains, locus YOR069W, strain VPS5, hits give low values 1 | S. cerevisiae deletion strains, locus YOR070C, strain gyp1, hits give low values 1.02 | S. cerevisiae deletion strains, locus YOR080W, strain dia2, hits give low values 1.02 | S. cerevisiae deletion strains, locus YOR083W, strain WHI5, hits give low values 0.97 | S. cerevisiae deletion strains, locus YOR106W, strain vam3, hits give low values 0.937 | S. cerevisiae deletion strains, locus YOR136W, strain idh2, hits give low values 1.03 | S. cerevisiae deletion strains, locus YOR144C, strain elg1, hits give low values 1 | S. cerevisiae deletion strains, locus YOR184W, strain ser1, hits give low values 0.996 | S. cerevisiae deletion strains, locus YOR231W, strain MKK1, hits give low values 0.994 | S. cerevisiae deletion strains, locus YOR265W, strain rbl2, hits give low values 0.996 | S. cerevisiae deletion strains, locus YOR270C, strain vph1, hits give low values 0.991 | S. cerevisiae deletion strains, locus YOR290C, strain snf2, hits give low values 0.919 | S. cerevisiae deletion strains, locus YOR316C, strain cot1, hits give low values 1.01 | S. cerevisiae deletion strains, locus YPL051W, strain arl3, hits give low values 1.03 | S. cerevisiae deletion strains, locus YPL078C, strain atp4, hits give low values 0.952 | S. cerevisiae deletion strains, locus YPL106C, strain sse1, hits give low values 0.972 | S. cerevisiae deletion strains, locus YPL240C, strain hsp82, hits give low values 1.01 | S. cerevisiae deletion strains, locus YPL256C, strain CLN2, hits give low values 0.975 | S. cerevisiae deletion strains, locus YPR119W, strain clb2, hits give low values 1.01 | S. cerevisiae deletion strains, locus YPR141C, strain kar3, hits give low values 1.01 | S. cerevisiae deletion strains, locus YPR163C, strain tif3, hits give low values 1.02 | S. cerevisiae deletion strains, locus YPR167C, strain met16, hits give low values 1.01 | S. cerevisiae deletion strains, strain wtn01, hits give low values 1 | S. cerevisiae strains, strain wild type, hits give low values 1
